Reference: PubChem BioAssay (NCI)
About 83,000 compounds went through this panel and 20% of them were active in at least one assay; those are over-represented in the sample as a whole.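 How to read the values: 0–100, growth inhibition (40 = 60% inhibited); 0, no net growth; -100 to 0, cell death (-40 = 40% of starting cells died; -100 = all dead).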 Calls of active or inactive are those of the source. How the source made its calls: active means growth percent below 10; inactive means the rest.

What follows are compounds tested on MDA-MB-435 melanoma (assay: NCI-60 one-dose screen, 48 h (100 = growth as untreated, 0 = no growth, -100 = all killed)). Conditions: 10 µM unless noted.

SMILES | growth
Cc1cc(N2CCCC2)nc(NC2CCCC(Nc3ccnc4cc(Cl)ccc34)C2)n1 (stereo unspecified) | -92.6% (active)
CN(C)c1ccc(N=Nc2ccc(Br)cn2)c(O)c1 | 33% (inactive)
COc1ccc(-c2cc(NC(=O)Nc3ccc4ncsc4c3)no2)cc1 | 105% (inactive)
O=[N+]([O-])c1ccc2c(c1)Cc1cc(F)ccc1-2 | 96.9% (inactive)
COc1ccc2[nH]cc(-c3noc(C(=O)c4cn(C)c5ccc(F)cc45)n3)c2c1 | 102% (inactive)
CCOC(=O)c1csc(NC(=O)COc2cccc(/C=C3\CSc4ccccc4C3=O)c2)n1 | 17.9% (inactive)
O=C(N=Nc1c(O)[nH]c2ccc(Br)cc12)c1cc(-c2ccccc2)on1 | 95.8% (inactive)
CC1CCNC(C)C1 (stereo unspecified) | 107% (inactive)
CC(O)CN(CC(C)O)c1ccc2c(c1)Cc1cc([N+](=O)[O-])ccc1-2 (stereo unspecified) | 98.7% (inactive)
Nc1nc2ccc3[nH]ncc3c2c2c1CCCC2 | 6.3% (active)
N#CN1CC[C@H](C(=O)Nc2cc3cc(C(N)=O)ccc3cn2)C1 | 3.57% (active)
C=CC(=O)Nc1cccc(-c2nc(SC)nc(NCCN3CCOCC3)c2C#N)c1 | 87.1% (inactive)
CC(=O)OCCC/C(=C/c1cc2ccccc2c2ccccc12)[N+](=O)[O-] | -36.2% (active)
NC(CSC(c1ccccc1)(c1ccccc1)c1ccc(Cl)cc1)C(=O)O (stereo unspecified) | -40.2% (active)
Cc1ccccc1COc1ccc(-c2ccnn2-c2ccc(Cl)cc2)cc1 | 0.81% (active)
COc1ccc(-c2cc(=O)c3c(OC)c4ccoc4cc3o2)cc1 | 89.6% (inactive)
